Assay results published in PubChem BioAssay (NCI).
Compounds without any hit were thinned out: in the full panel of roughly 83,000, 20% have a hit.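 48-hour exposure, single concentration, 96-well plates; percent growth endpoint where 0 means no net growth. Active: below 10.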 A number with no mark means an inactive call. Active and inactive are the calls of the source.

Columns and labels:
Assay in all cases: NCI-60 one-dose screen, 48 h (100 = growth as untreated, 0 = no growth, -100 = all killed)
Details in all cases: 10 µM unless noted
T-47D breast = system: T-47D breast
BT-549 breast = system: BT-549 breast
MDA-MB-435 melanoma = system: MDA-MB-435 melanoma
SW-620 colon = system: SW-620 colon
MCF7 breast = system: MCF7 breast
HCT-116 colon = system: HCT-116 colon
HCC-2998 colon = system: HCC-2998 colon
KM12 colon = system: KM12 colon

SMILES	growth (T-47D breast)	growth (BT-549 breast)	growth (MDA-MB-435 melanoma)	growth (SW-620 colon)	growth (MCF7 breast)	growth (HCT-116 colon)	growth (HCC-2998 colon)	growth (KM12 colon)
COc1ccc(/C=C(\C#N)C(=O)Nc2cccc(Nc3nc(SC)nc(-c4cccc([N+](=O)[O-])c4)c3C#N)c2)cc1OC	87%	95.9%	103%	102%	70.8%	92.6%	114%	99.1%
C=CC(=O)Nc1cccc(-c2nc(SC)nc(Nc3ccccc3OC)c2C#N)c1	3.01% (active)	57.1%	18.7%	17.2%	2.55% (active)	2.91% (active)	81.3%	82.8%
CN(C)S(=O)(=O)c1cccc(-c2nc3sc4c(c3c(=O)[nH]2)CCCC4)c1	-22.1% (active)	31.9%	43.9%	13.7%	53.4%	-41.3% (active)	-50.5% (active)	43.9%
N#Cc1c(-c2ccc(Cl)cc2)nc(N/N=C/c2cccc(Br)c2)nc1N1CCOCC1	67.5%	101%	104%	31.5%	72.5%	61.5%	96.1%	94.9%
O=C(N(c1ccccc1)c1ccccc1)n1ccc2nc(Cl)nc(Cl)c21	34.2%	47.2%	37.9%	51.1%	32.5%	49.6%	91.5%	55.7%
O=S(=O)(Nc1ccc(OC(F)F)cc1)c1ccc(-c2cnc(C3CC3)o2)cc1	48.3%	63.4%	8.1% (active)	35.2%	39.1%	65.4%	80.5%	74.1%
CN(C)[C@@H]1C(=O)C(C(=O)NCc2nc3[nH]cnc(=S)c3[nH]2)=C(O)[C@@]2(O)C(=O)C3=C(O)c4c(O)cccc4[C@@](C)(O)[C@H]3C[C@@H]12	40.4%	54%	33.8%	73.8%	16.6%	33.8%	16.3%	68.5%
N#Cc1c(-c2ccc(Cl)cc2)nc(NN=Cc2ccco2)nc1N1CCOCC1	23.2%	58.5%	79.4%	82.2%	26.2%	76.2%	74.8%	95%
O=C(Cc1ccccc1Nc1c(Cl)cccc1Cl)NN1C(=O)/C(=C/c2ccc(Br)cc2)SC1=S	107%	105%	107%	98.5%	100%	103%	106%	107%
COc1cc2nc(N3CCCC3)nc(NCC3CCCCC3)c2cc1OC	-49.9% (active)	42.6%	-72.3% (active)	-41.6% (active)	-78.8% (active)	-65.2% (active)	-60.1% (active)	75.4%
O=c1ccccc(-c2ccc(Br)cc2)c1O	26.7%	23.8%	25.8%	26.8%	14.3%	18.6%	41.5%	24.6%
Nc1n[nH]c2ccc([C@@H]3Nc4ccc5cn[nH]c5c4[C@H]4C5CCC(C5)[C@@H]34)cc12 (stereo partly specified)	57.5%	20.9%	-47.7% (active)	19%	15.2%	12.9%	24.3%	17.6%
Clc1ccc2c(NCCNc3nc(N4CCCCC4)nc4ccccc34)ccnc2c1	-29.7% (active)	53.7%	-66.4% (active)	-36.6% (active)	14.5%	-25.4% (active)	10.6%	7.18% (active)
Clc1ccc2c(NCCCCNc3nc(N4CCCCC4)nc4ccccc34)ccnc2c1	-46.7% (active)	37%	-81.9% (active)	-1.17% (active)	15.8%	-17.7% (active)	-16.5% (active)	19.6%
Cc1cc(N[C@@H]2CCC[C@H](Nc3ccnc4cc(Cl)ccc34)C2)nc(N2CCCCCC2)n1	-41.8% (active)	-87.9% (active)	-91.7% (active)	-76.5% (active)	-63.1% (active)	-88.6% (active)	-83.7% (active)	-39% (active)
COc1ccc(SC2c3ccc(C)cc3Oc3nc(N)c(C#N)c(N)c32)cc1 (stereo unspecified)	-34.5% (active)	-72.9% (active)	-69.6% (active)	-65.2% (active)	-48.6% (active)	-64.4% (active)	-78.9% (active)	3.92% (active)

SMILES	growth (T-47D breast)	growth (BT-549 breast)	growth (MDA-MB-435 melanoma)	growth (SW-620 colon)	growth (MCF7 breast)	growth (HCT-116 colon)	growth (HCC-2998 colon)	growth (KM12 colon)
CC(=O)O[C@H]1CC[C@]2(C)[C@H]3CC=C4[C@@H]5CC(C)(C)CC[C@]5(C(=O)NCCNCCNCCN)CC[C@@]4(C)[C@]3(C)CC[C@H]2C1(C)C	-15.1% (active)	87.2%	9.05% (active)	-83.1% (active)	-85.9% (active)	-80.8% (active)	1.19% (active)	85.3%
O=C1NC(=S)NC(=O)C1CC(=O)n1c(-c2ccccc2)nc2ccccc21	95.3%	100%	102%	98.6%	80.4%	104%	104%	101%
COc1cc(/C=C/C(=O)c2c(C)oc3nc[nH]c(=O)c23)cc(OC)c1OC	58.9%	72.6%	74.4%	77.5%	47.9%	61.3%	112%	96.9%
CSc1nc(NCCO)c(C#N)c(-c2cccc([N+](=O)[O-])c2)n1	94.1%	96.6%	99.8%	101%	91.4%	96.1%	102%	98.3%
CCCOc1cc2ccccc2cc1C(=O)Nc1nc(NC)c2c(ccc3nccc32)[nH]1	-52.5% (active)	-27.4% (active)	-89.2% (active)	-75% (active)	-61.9% (active)	-72.3% (active)	-70.5% (active)	-72.2% (active)
COc1ccc2c(c1)c(-c1nonc1-c1cn(C)c3ccccc13)cn2C	33.5%	60.2%	1.09% (active)	24.5%	24%	26.6%	45.4%	25.7%
COc1cc(-c2nn(-c3ccc(Br)cc3)cc2C(=O)O)ccc1O	98.5%	98.8%	97%	105%	81.5%	97.9%	108%	94.8%
O=C(CCN1C(=O)/C(=C/c2ccc(Cl)cc2)SC1=S)NCCCN1CCOCC1	90.8%	106%	98.9%	100%	90.1%	98.7%	105%	104%
Cc1nn(-c2cc(=O)[nH]c3ccccc23)c(N)c1C#N	104%	110%	106%	103%	97.5%	107%	115%	101%
COc1ccc(/C=C/c2nc(-c3n[nH]c(=O)n3-c3ccccc3)c3ccccc3n2)cc1	89.3%	111%	99.4%	89.6%	90.6%	104%	112%	94.2%
COc1cc2nc(N3CCCC3)nc(NCc3ccccc3)c2cc1OC	7.79% (active)	70.5%	6.99% (active)	55.9%	29.4%	28.2%	55.4%	96.3%
O=C(/C=C/c1cc(CN2CCOCC2)c(O)c2ncccc12)c1cc(CN2CCOCC2)c(O)c2ncccc12	7.07% (active)	12.8%	21%	18.7%	10%	21.7%	37.2%	21.7%
COc1ccc(-c2nc3ccc(-c4nc5ccc(N6CCN(c7ccccc7)CC6)cc5[nH]4)cc3[nH]2)cc1OC	-36.4% (active)	52.9%	-3.15% (active)	-32.7% (active)	-85.3% (active)	-100% (active)	-53.6% (active)	4.37% (active)
Clc1ccc2nc3nc4ccc[nH]c4cc3c2c1	22%	97.7%	103%	102%	6.54% (active)	96.9%	70.6%	63%
O=C1Nc2cc(-c3ccc(O)cc3)ccc2/C1=C/c1ccc[nH]1	0.283% (active)	16.9%	7.05% (active)	14.1%	1.73% (active)	4.68% (active)	-13.9% (active)	2.31% (active)
Cn1cc(-c2nonc2-c2cn(C)c3ccc(F)cc23)c2ccccc21	37.3%	56.1%	-26% (active)	22%	21.3%	11.6%	25.9%	14.7%
